Vaccinia Venus: vaccinia inhibition (Venus reporter). Vaccinia virus Venus reporter expression, fluorescence. Potency, µM (titrated, usually from 36.5 µM), without a hit: top-dose activity change, negative = inhibition, hits mostly inhibitors. 330,000 tested, 0.46% active; calls by dose curve; tested in A549 cells; also: nearly all actives have a fitted effect of over 30% in size
HCV inh: HCV inhibition; AID 651820; Huh7.5.1 HCVcc-Cre infection, luciferase reporter, 44 h; Potency, µM (titrated, usually from 41.8 µM), without a hit: at the highest dose activity change, negative = inhibition, hits mostly inhibitors; 340,000 tested, 3.4% active; active = well fitted inhibition curve with a large enough effect; inconclusive = small, poorly fitted or top-dose-only effect, or another doubt; inactive = no such curve, though single readings can be large or run the other way
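Compounds are dispensed onto cells plated 4 h earlier at 1,000 per well, with HCVcc-Cre virus (about 0.5 moi) added next. Following 44 h of culture, luminescent signal is measured for 15 sec after 15 min with substrate at room temperature.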
Lassa entry inh: blocks Lassa virus binding to or entry into cells. 300,000 tested, 1.2% active. AID 540256. Potency, µM (series often up to 37.9 µM), for the others: at the highest dose activity change, negative = inhibition, most hits filed as inhibitors. Lassa virus pseudotype entry inhibition, cell reporter; calls by dose curve; tested in HEK293 cells; also: nearly all actives have a fitted effect of over 50% in size
Marburg entry inh: inhibitors of Marburg virus binding or cell entry; Potency, µM (doses to about 37.8 µM), without a hit: at the top dose activity change, negative = inhibition, most hits filed as inhibitors; Marburg virus pseudotyped entry inhibition, cell reporter; AID 540276; 300,000 tested, 1.8% active; calls by dose curve; tested in HEK293 cells
VACV mCherry inh: inhibitors of vaccinia virus infection (mCherry reporter signal); AID 720579; Potency, µM (top dose mostly 36.5 µM), inactives show at the highest dose activity change, negative = inhibition, hits mostly inhibitors; Vaccinia virus mCherry reporter infection, fluorescence; 310,000 tested, 0.63% active; calls by dose curve; tested in A549 cells; also: nearly all actives have a fitted effect of over 35% in size
* = called active by the depositor; i = inactive; ? = inconclusive; / = no result given; [ ] = dose if it differs, or a comment. Compounds with a hit are over-represented: about 4.6% of the library has one in this group of screens. % is scaled to controls: 0 for no effect and ±100 for the full control effect; potency is read from the fitted curve at half-maximal effect.

SMILES | Vaccinia Venus | HCV inh | Lassa entry inh | Marburg entry inh | VACV mCherry inh
Cc1cc2c(nc1C)CCCN2CC(O)CN1CCN(C)CC1 (stereo unspecified) | / | / | / | 18%[14.2 µM] | /
S=C(NCCCN1CCOCC1)Nc1cccc(Cl)c1 | -22% | 11% | 13µM* | -1% | -6%
Cc1ccc(C)c(NC(=O)CCN2C(=O)c3ccccc3Sc3ncccc32)c1 | -4% | / | 13%[46.1 µM] | / | i
Cc1cc(OCC(=O)Nc2ccc(CN3CCOCC3)cc2)c2c(C)c(C)c(=O)oc2c1 | / | 11µM* | / | / | /
COc1ccc(CCN2C(=O)c3[nH]nc(-c4ccccc4O)c3C2c2cccc(OC)c2)cc1 (stereo unspecified) | ? | / | ? | 13µM* | ?
O=C(Nc1ccc2oc(-c3ccncc3)nc2c1)c1ccc2c(c1)OCCO2 | -12% | 13% | -18% | -1%[46.1 µM] | -1%
Cc1ccc(-c2cc(C(=O)NCCCN3CCOCC3)c3ccccc3n2)cc1 | -13% | -4% | 14% | -7% | -18%
O=C(N/N=C/c1sc(N2CCOCC2)nc1-c1ccccc1)c1ccccc1O | ? | ? | 1.3µM* | 7.9µM* | ?
CC(C)C(=O)OCc1cc(=O)n2nc(C3CCCCC3)sc2n1 | 4% | / | -2%[46.1 µM] | / | 9%
Cc1cccc(NC(=O)CSc2nc3ccccc3c3nc(CCc4c(C)n[nH]c4C)nn23)c1 | -16% | 25µM* | ? | 18µM* | -29%
CCc1ccc(C(=O)Nc2nc(C)cs2)s1 | -18% | 11% | 1.3µM* | ? | -18%
CC(=O)c1ccc(NC(=O)CSc2nnc(-c3ccco3)c(-c3ccco3)n2)cc1 | -1% | ? | -11%[46.1 µM] | ? | -10%
Cc1c(Cl)cccc1NC(=O)Nc1cc(C(C)(C)C)on1 | -24% | 10µM* | / | / | 5%
O=C(NC1CCCCC1NC(=O)c1ccco1)c1ccco1 (stereo unspecified) | -11% | 20% | 3% | -6% | -8%[1.46 µM]
COc1ccc([N+](=O)[O-])cc1NC1CCCCC1 | / | 11µM* | ? | -2% | /
O=C(Nc1ccc(Nc2ccccc2)cc1)c1ccc(Cl)c([N+](=O)[O-])c1 | / | 0% | / | / | /
Cc1ccc(CNC(=O)[C@H](C)[C@H]2C[C@]2(C)[C@H](NC(=O)OCc2ccccc2)c2ccccc2)o1 | ? | -10%[8.37 µM] | -20% | 10µM* | i
CC(=O)[C@]12C[C@@H]3CCCN(C(=O)N[C@@H]1c1ccccc1)[C@@H]32 | / | / | / | 0%[14.2 µM] | /
CCOc1cc(/C=N/NC(=O)c2ccc(N(C)S(=O)(=O)c3ccccc3)cc2)ccc1OC | -15% | 8.9µM* | / | -2%[46.1 µM] | -25%
Cc1nc2c(O)c3c(c(O)c2nc1C)C1C=CC3CC1 | -25% | 7.9µM* | ? | ? | -4%
CC(C)COc1ccc(C(=O)Nc2ccc([N+](=O)[O-])cc2)cc1 | -9% | ? | ? | 1% | -4%
CC(C)CC1OC(C(C)C)Cc2[nH]c(=S)[nH]c(=O)c21 (stereo unspecified) | 0.013µM* | / | / | / | /
CCc1ccc(C2c3c(-c4cc(C)ccc4O)n[nH]c3C(=O)N2Cc2cccnc2)cc1 (stereo unspecified) | -10% | / | ? | 13µM* | -10%
Cc1onc(-c2ccccc2)c1C(=O)c1c[nH]c(C(=O)NCc2ccncc2)c1 | -4% | ? | 18% | -22%[46.1 µM] | -2%
COc1ccccc1NC1=CC(=O)CC(c2ccccc2)C1 (stereo unspecified) | -15% | 31% | 7.3µM* | -15% | -14%
SMILES | Vaccinia Venus | HCV inh | Lassa entry inh | Marburg entry inh | VACV mCherry inh
O=C(Nc1ccccc1)Nc1cc(Cl)cc(Cl)c1 | 11µM* | ? | ? | ? | /
CC(=O)n1c2ccccc2c2ccccc21 | -6% | ? | 7% | 0% | -7%
Cn1cc(CN2CCC(C(=O)NC(c3ccc(-c4ccccc4)cc3)c3cnccn3)CC2)c2ccccc21 (stereo unspecified) | 11µM* | / | / | / | ?
Cc1ccc(-c2cc(C(=O)N(C)Cc3cnn(C)c3C)c3cc(Br)ccc3n2)cc1 | -12% | ? | ? | 8.9µM* | -8%
Cc1ccccc1Cn1cnc2nc3c(cc2c1=O)CC(C)CC3 (stereo unspecified) | -13% | / | 20%[46.1 µM] | / | -8%
CCn1cc(C(=O)NCc2ccccc2)c(=O)c2cc(S(=O)(=O)N3CCCCCC3)ccc21 | -22% | / | ? | 20%[46.1 µM] | ?
CCC1CN(C(=O)NCc2cccc(OC)c2)c2ccccc2O1 (stereo unspecified) | -11% | ? | ? | / | 4%
O=C(CNC(=O)c1cccnc1)c1ccc(F)cc1 | -7% | / | / | / | -16%
O=C(/C=C/Nc1ccccc1)c1ccc(Cl)cc1Cl | / | -13% | / | / | /
Cc1ccc(N=Nc2c(C)[nH]n(C(N)=S)c2=O)cc1 | -19% | 2.8µM* | ? | -26%[46.1 µM] | ?
CCc1ccc(-c2nc(-c3ccncc3)no2)cc1 | ? | 10% | ? | 13µM* | /
Cc1nc2cc(NC(=O)c3ccc(S(=O)(=O)N(C)c4ccccc4)cc3)ccc2o1 | -10% | 6.3µM* | -18% | ? | -4%
COc1ccc(-c2cc(C(=O)Nc3c(C)nn(Cc4ccc(C)cc4)c3C)no2)cc1OC | -2% | / | -16%[46.1 µM] | ? | -11%
O=[N+]([O-])c1ccc(N=Nc2ccc(O)cc2O)cc1 | ? | ? | 10µM* | ? | ?
c1cncc(Nc2nc(-c3cccnc3)cs2)c1 | -24% | ? | 13% | 8% | i
O=C(O)c1ccccc1N/N=C/c1cc(Br)cc(Br)c1O | -5% | -5% | ? | 15µM* | -22%
Cc1cc2c(c(-c3ccc4nc(C)ccc4c3)c1)OC(CNC(=O)Cc1ccn(C)c1)C2 (stereo unspecified) | -15% | / | / | / | -25%
CCn1c2ccccc2c2cc(NC(=O)CC(C)=O)ccc21 | -23% | 13µM* | -6% | -20% | -15%
Cc1ccc(NC(=O)C2CCCN2S(=O)(=O)c2ccc3nc(-c4ccccc4)[nH]c3c2)cc1F (stereo unspecified) | -19% | / | ? | / | -21%
Cn1cc(CNCc2cn[nH]c2-c2ccc(F)cc2)c(-c2ccc3c(c2)OCCO3)n1 | / | 2% | / | / | /
Cc1ccc2c(=O)c(C(=O)c3ccc(F)cc3)cn(CC(=O)NCc3ccccc3Cl)c2n1 | -10% | / | 0%[46.1 µM] | / | -15%
CS(=O)(=O)c1ccc(C(=O)Nc2ccc(N3CCOCC3)cc2)c(Cl)c1 | -6% | -16% | -2%[46.1 µM] | -6%[46.1 µM] | -10%
C=C1[C@@H](O)[C@@H]2O[C@]3(CC[C@H](/C=C/[C@@H](C)[C@@H]4CC(C)=CC5(O[C@H](C[C@@](C)(O)C(=O)OC)CC[C@H]5O)O4)O3)CC[C@H]2O[C@@H]1[C@@H](O)C[C@H](C)[C@H]1OC2(CCCCO2)CC[C@H]1C (stereo partly specified) | 1.3µM* | 0.56µM* | / | / | 1.3µM*
COc1ccc(CCNC(=O)c2cc(-c3ccccc3)c(N3CCOCC3)s2)c(OC)c1OC | / | 10µM* | / | / | /

Screening results: PubChem, National Center for Advancing Translational Sciences (NCATS)
